This is an account of results in PubChem BioAssay (NCI).

The structures appear in SMILES notation. Compounds without any hit were thinned out: in the full panel of roughly 83,000, 20% have a hit.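 Interpretation: 100, growth as untreated; towards 0, rising growth inhibition; 0, no net growth; 0 to -100, cell death. Compounds scoring below 10 were considered active.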 Active and inactive are the calls of the source.

For the test, the system named is HL-60(TB) leukemia. Briefly: NCI-60 one-dose screen, 48 h (100 = growth as untreated, 0 = no growth, -100 = all killed). The following applies: 10 µM unless noted.
As for `CC(=O)N(O)CCCCCNC(=O)CCC(=O)N(O)CCCCCNC(=O)CCC(=O)N(O)CCCCCN(CCCCCCCCCC[P+](c1ccccc1)(c1ccccc1)c1ccccc1)CCCCCCCCCC[P+](c1ccccc1)(c1ccccc1)c1ccccc1`, the growth was -25.7% (active). `NC(N)=Nc1ccc(Oc2cccc(NC(N)=Nc3ccc(I)cc3F)c2)cc1`: the growth was 67.4% (inactive).

On to `NS(=O)(=O)c1ccc(Nc2nc(SCC(=O)c3ccc(Cl)cc3)nc3c2CCCC3)cc1`, for which the growth was 59.3% (inactive).

As to `CCn1c2ccc(/C=N/OCCCN(C)C)cc2c2cc(/C=N/OCCCN(C)C)ccc21`, the growth is -36.9% (active). With `COc1ccc(N/N=C/c2c(-c3ccc(S(C)(=O)=O)cc3)nc3ccccn23)cc1`, the growth is 39.4% (inactive). Next, `Cc1occc1-c1nc2s/c(=C/c3ccc(-c4cc(C(F)(F)F)ccc4Cl)o3)c(=O)n2n1`: 106% (inactive); `CC(=O)Nc1cccc(-n2cnc3cc(-c4ccc(O)cc4)ccc32)c1`: 6.68% (active). Next, `COc1ccc2c(c1)c(-c1nnc(N)nc1-c1c[nH]c3ccc(F)cc13)cn2C`: -0.122% (active); `CN(C)c1ccc(/C=N/Nc2nc(N/N=C/c3ccc(N(C)C)cc3)nc(N3CCOCC3)n2)cc1`: 96.7% (inactive). To `CN(C)S(=O)(=O)c1oc(-c2ccccc2)nc1C#N` belongs 13.8% (inactive). As for `O=c1[nH]c(CCl)nc2c1cnn2-c1ccccc1`, the growth was 109% (inactive). To `CCOC(=O)c1c(N)c(C#N)cn1-c1cc(OC)c(OC)c(OC)c1` belongs 96.1% (inactive). Next, `C#CCn1cccc1CNc1ccc(OC)cc1`: -63.1% (active); `O=C(N/N=C/c1cccs1)c1[nH]c2ccc(Br)cc2c1-c1ccccc1`: -48.3% (active); `CCn1c2ccc(/C=N/NS(=O)(=O)CCN(C)C)cc2c2cc(/C=N/NS(=O)(=O)CCN(C)C)ccc21`: 103% (inactive).

Take `CN1CCN(c2ccc(Nc3nc(NCCCNS(=O)(=O)c4ccc(C(F)(F)F)cc4)c4sccc4n3)cc2)CC1`: the growth was -47.4% (active). To `COc1ccc(NCc2cn(-c3ccc(C(=O)O)cc3)nc2-c2cc(C(F)(F)F)cc(C(F)(F)F)c2)cc1` belongs 90.6% (inactive); to `Cc1ccc(NC(=O)c2ccc(CN3CCN(C)CC3)c(I)c2)cc1Oc1ccc(-c2[nH]nc3ncnc(N)c23)cc1`, 118% (inactive).

Take `Cc1nc(-c2cc3ccccc3c(N3CCN(C)CC3)n2)cs1`: the growth was 97.2% (inactive). To `NS(=O)(=O)c1ccc(Nc2nc(Nc3ccccc3)nc(N3N=C(c4ccc(Cl)cc4)CC3c3ccc(Cl)cc3)n2)cc1` (centres undefined) belongs 25.6% (inactive); to `Cc1ccc(/C=C/c2nn3c(-c4ccco4)nnc3s2)cc1C`, 91.4% (inactive); to `COc1cc(C(=O)c2cc(C(C)=O)c3c(C)cccn23)cc(OC)c1OC`, 88.9% (inactive). Consider `CNc1ncc2cc(-c3ccc(-c4ncccc4F)cc3Cl)c(=O)n(CC3OCC(N)CO3)c2n1` (centres undefined), for which the growth was 20.5% (inactive). Regarding `Cn1c2ccccc2c2c3c(c4c5ccc(Br)cc5oc4c21)C(=O)N(O)C3=O`, the growth was 73% (inactive). `O=C1c2c(c3c4cc(Br)ccc4[nH]c3c3ccc4ccccc4c23)C(=O)N1CCN1CCCCC1`: the growth was 1.48% (active). In the case of `CC[C@H](CO)Nc1ccc2ncc(C#Cc3cncc(C(=O)Nc4ccc(CN5CCN(C)CC5)c(C(F)(F)F)c4)c3)n2n1`, the growth is -46.3% (active). Regarding `O=C(/C=C/c1ccc(F)cc1)c1ccc(O)cc1`, the growth is 81.9% (inactive). For the compound `Cc1ccc(NC(=O)N[C@@H](Cc2cc(F)cc(F)c2)C(=O)NC2C(=O)N3CCC[C@H]3C(=O)N3CCCC[C@H]3C(=O)N[C@@H](C)C(=O)N3C[C@H](C)C[C@H]3C(=O)O[C@H]2C)c(F)c1` (some centres undefined), the growth is 13.4% (inactive). To `O=S(=O)(Nc1cc(Cl)cc(Cl)c1)c1ccc(-c2cnc(C3CC3)o2)cc1` belongs 8.29% (active); to `CNC(=O)c1cc(Oc2ccc3nc(NC(=O)c4cccc(OC(F)(F)F)c4)sc3c2)ccn1`, 67.5% (inactive). With `CCN(CC)CCN1C(=O)c2c(c3c4cccnc4[nH]c3c3ccc4ccccc4c23)C1=O`, the growth is 56.2% (inactive). To `O=C(Nc1nc2ccc(O)cc2s1)c1cccc(C(F)(F)F)c1` belongs 18.3% (inactive); to `CCCCN1C(=O)/C(=c2\sc3n(c2=O)C2C(NN=3)N(CC)C(=O)N2CC)c2cc(Cl)ccc21` (centres undefined), 51.7% (inactive); to `Cn1cc(-c2cc(N)n3nc(-c4cn(C)c5ccccc45)cc3n2)c2ccccc21`, 11.6% (inactive).
